# High-throughput results as filed in PubChem.
# Pf Dd2 growth: inhibitors of Plasmodium falciparum Dd2 growth. P. falciparum Dd2 growth, SYBR Green, 72 h. Potency, µM (top dose mostly 28.9 µM), without a hit: at the top dose activity, negative = inhibition, actives largely listed as inhibitors. hit rate 4.3% among 120,000; active = well fitted inhibition curve with a large enough effect;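 note: plate controls were DMSO vehicle for no effect and reference drug for full effect; nearly all actives have a fitted effect of over 65% in size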
#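 Infected erythrocytes (Dd2, 0.3% parasitemia, 2.5% hematocrit final) are added to compound in RPMI-1640/Albumax II medium, grown 72 h at 37C in low oxygen, then lysed with saponin/Triton-X containing SYBR Green and read by fluorescence.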
# Active calls of the source: *; i = inactive; [ ] = dose if it differs, or a comment. This excerpt belongs to a sample that is enriched for hits. Potency is the fitted concentration of half-maximal effect.
SMILES,Pf Dd2 growth
Cc1ccc(S(=O)(=O)N2CCc3c(C(=O)NCc4ccccn4)cccc32)cc1,-21.3%
CCCN(Cc1ccncc1)C(=O)c1cnc(-c2ccccn2)[nH]c1=O,12.6µM*
C[C@]1(CO)C2CC[C@@H](O)[C@@H](CC(=O)N3CCC[C@H]3CO)[C@]2(C)CC[C@H]1OC(=O)Nc1ccc(Cl)c(Cl)c1 (stereo not given in full),-10.0%
CCCS(=O)(=O)c1c(S(=O)(=O)CCC)c2cc(C(C)(C)C)ccn2c1C(=O)c1ccccc1,2.51µM*
Cc1ccc(NC(=O)C(C)Sc2nc(=O)cc(N)n2-c2ccccc2)cc1 (stereo not given),20.6%
Cc1ccc(CNC(=O)CCCCn2c(=O)c3ccccc3n(Cc3ccc(C)cc3)c2=O)cc1,i
COc1ccc(-c2noc(-c3cccn3CC(=O)Nc3ccc(F)c(F)c3)n2)cc1F,2.82µM*
CN1C(=O)Cc2cc(S(=O)(=O)N3CCN(c4ccc(Cl)cc4)CC3)ccc21,-0.9%
Clc1ccccc1C1(c2ccnc(C3CC3)n2)CCNCC1,2.24µM*
CC(C)Cc1nc2nccc(-c3ccccc3)n2n1,-14.6%
C=CCS(=O)(=O)N1CCCC(CCc2cccc(OC)c2)C1 (stereo not given),-16.1%
CC(C)Cn1nc2n(c1=O)CCN(S(=O)(=O)Cc1ccccc1)CC2,2.9%
COC(=O)C(=O)N1CC[C@H]2NC(=O)N(c3ccccc3)C(=O)[C@H]21,7.3%[44.1 µM]
COC(=O)CNC(=O)C1CCN(C(=O)C2CN(c3ccc(OC)cc3)C(=O)N2)C1 (stereo not given),-17.1%
CCc1ccccc1NC(=O)Cn1cccc1-c1nc(-c2ccccc2)no1,2.82µM*
COc1ccc(N2CCN(c3nc(C(=O)NCc4cccc(C)c4)cs3)CC2)cc1,3.16µM*
CNCC(=O)N1CCN(Cc2nc(C3CC3)no2)CC(O)C1 (stereo not given),-11.5%
COc1ccc(CC(=O)N2CC(C(=O)NCCc3ccncc3)C3(CCOCC3)C2)cc1 (stereo not given),-10.1%
CCCNC(=O)N[C@@H]1CCC[C@@H](C(=O)NCc2cc(C)on2)CC(=O)N(C)C1,18.9%[44.1 µM]
O=C1C(c2ccc(C(F)(F)F)cc2)=C(Nc2ccc(Cl)cc2)c2ccccc21,0.891µM*
COCC(=O)N1CCC2(CC1)C(=O)Nc1cc(Oc3ccccc3)c(OC)cc12,i
Cc1nc(N2CCC(NC(=O)c3cccnc3)CC2)cc(C(F)(F)F)n1,i
CN(CC1CCN(CCc2cccc(F)c2)CC1)C(=O)[C@@H](N)Cc1cnc[nH]1,-1.2%
COc1ccc(NC(=O)Cn2cccc2-c2nc(-c3ccc(F)cc3)no2)cc1,2.51µM*
Cc1cc(C)cc(NC(=O)CCCn2c3ccccc3c(=O)c3ccccc32)c1,10µM*
SMILES,Pf Dd2 growth
O=C(NCCC1CCN(C(=O)Nc2cc(F)cc(F)c2)CC1)c1cccs1,-21.6%
O=[S+]1([O-])CCCN1C1CCN([S+](=O)([O-])c2ccc(C(F)(F)F)cc2)CC1,10.5%
CCn1cc(CN2CCC(Oc3ccc4ccccc4c3)(C(=O)O)CC2)c(C)n1,-14.8%
CN1Cc2cccn2CC1CNC(=O)c1cccn1C (stereo not given),-51.5%
CCCCc1nc2cc(C(=O)N(C)Cc3ccc4nonc4c3)ccc2o1,i
COc1ccc(NC(=O)N(C)Cc2cccc(C(F)(F)F)c2)cc1,-12.1%[44.1 µM]
COCCNC(=O)[C@@H]1CCC[C@@H](NCC2CC2)CN(C)C(=O)C1,-0.3%[44.1 µM]
O=C(Cc1cccc(F)c1)NC1CCN(c2cc(-c3ccc(F)cc3)[nH]n2)C1 (stereo not given),6.31µM*
COc1cc2c(cc1OCc1ccccc1)NC(=O)C21CCN(C(C)=O)CC1,i
CNC(=O)C1(N2CCC[C@H]2C(=O)NC2CCOCC2)CCOCC1,0.3%[44.1 µM]
Cn1ccnc1C(=O)N1CCCC(c2noc(COc3ccccc3F)n2)C1 (stereo not given),-12.8%
Cc1cccc(Cn2nc3n(c2=O)CCCCC3)c1,-1.6%
CCN1c2cc(C(=O)NCc3cc(OC)ccc3OC)ccc2C(=O)N2CCCCC21 (stereo not given),-4.1%
CCN(Cc1ccncc1)C(=O)c1cc(-c2cnc(C)nc2)nc2c(C)cccc12,-21.1%
Cn1nc(C(=O)N2CCN(c3ccccc3F)CC2)c2c1-c1ccccc1SC2,15.1%
COc1ccccc1CC(=O)N1CCN(C(=O)c2nnn3c2COC(c2ccc(Cl)cc2)C3)CC1 (stereo not given),-10.3%
Nc1cc(N2CCN(C(=O)C3CCOCC3)CC(O)C2)ncn1 (stereo not given),-11.8%
Cc1cnccc1CNC(=O)c1cc(COc2ccc3c(c2)OCO3)[nH]n1,-10.6%
COc1cccc(CCC2CCCN(C(=O)c3ccc(OC)o3)C2)c1 (stereo not given),-15.4%
CN(C)S(=O)(=O)NCc1cccnc1N1CCN(c2ccccn2)CC1,-4.1%
COc1cccc(CN2C[C@@H](F)[C@@H](OCc3nc4ccccc4[nH]3)C2)n1,i
O=C1CCN(C(=O)CC(c2ccccc2)c2ccc3c(c2)OCO3)CCN1 (stereo not given),-1.7%
COc1ccc(-c2noc(-c3cccn3CC(=O)NC3CCCC3)n2)cc1F,i
COc1ccccc1CNC(=O)c1ccc2c(c1)N(C)C1CCCCN1C2=O (stereo not given),i
CC(=O)N1C[C@H](NS(=O)(=O)c2ccc(C)c(Cl)c2)[C@@H](C2CC2)C1,-2.4%
SMILES,Pf Dd2 growth
O=C(CCc1cc(=O)[nH]o1)N[C@@H]1CCOC[C@H]1O,-9.1%
COCCn1cc(CN2CCc3ccccc3C2)ccc1=O,i
O=C(NCc1cccs1)c1csc(N2CCN(c3ccc(F)cc3)CC2)n1,i
COc1ccc(N2CCN(c3nc(C(=O)NCc4ccc(C)cc4)cs3)CC2)cc1,-9.9%
CC(C)C1CN(S(=O)(=O)C2CC2)CCC(=O)N1Cc1ccc(F)cc1 (stereo not given),2.4%
Cc1ccc(CN2CCC(Cc3nc(-c4cccnc4)n[nH]3)C2)cc1C (stereo not given),i
CCOc1cc(=O)n2c(c1C(=O)Nc1cc(Cl)ccc1C)CCCC2,8.1%
COC[C@]1(O)CCN(C(=O)C2(c3ccc(OC)cc3)CC2)CC1(C)C,-0.6%
CC(=O)NCCCC(=O)N1CCN(c2cccc(C=O)c2)C(=O)C1,6.5%
COC(=O)CNC(=O)C1CCc2nnc(-c3ccc(Cl)nc3)n21 (stereo not given),70.7%
COc1cccc(NC(=O)Nc2cc(-c3cn4cccnc4n3)ccc2C)c1,i
CN1CCN(c2cc(=O)c3ccnc(-c4cccc(F)c4)c3o2)CC1,i
CCOc1ccccc1CNC(=O)c1ccc2c(c1)sc1nc(-c3cccc(OC)c3)cn12,11.2µM*
CN1CCC(Oc2ccc(C(=O)N3CCOCC3)cn2)CC1,6.9%
Clc1ccccc1C1(c2ccnc(-c3ccccc3)n2)CCNCC1,10µM*
Cc1cc(=O)n(CC(=O)NCc2ccccc2Br)c(N2CCOCC2)n1,i
COc1cc(C2C(C(=O)Nc3ccc(C)cc3C)=C(C)Nc3nc(SCc4ccccc4)nn32)cc(OC)c1OC (stereo not given),-2.4%
Cc1nc(N2CCC(NC(=O)c3cc4ccccc4[nH]3)CC2)cc(C(F)(F)F)n1,2µM*
COc1ccc(N2CCN(c3nc(C(=O)NC4CC4)cs3)CC2)cc1,i
